High-throughput results as filed in PubChem.
Giardia FBPA inh: inhibitors of Giardia lamblia fructose-1,6-bisphosphate aldolase | Potency, µM (series often up to 59.6 µM), inactives show at the top dose activity, negative = inhibition, most hits filed as inhibitors | purified Giardia FBPA | A8B2U2 | AID 2451 | hit rate 0.71% among 290,000; note: potency is the fitted concentration of half-maximal effect; % is set by controls: 0 for no effect and ±100 for the full control effect; nearly all actives have a fitted effect of over 55% in size
Target sequence (A8B2U2 whole entry, looked up): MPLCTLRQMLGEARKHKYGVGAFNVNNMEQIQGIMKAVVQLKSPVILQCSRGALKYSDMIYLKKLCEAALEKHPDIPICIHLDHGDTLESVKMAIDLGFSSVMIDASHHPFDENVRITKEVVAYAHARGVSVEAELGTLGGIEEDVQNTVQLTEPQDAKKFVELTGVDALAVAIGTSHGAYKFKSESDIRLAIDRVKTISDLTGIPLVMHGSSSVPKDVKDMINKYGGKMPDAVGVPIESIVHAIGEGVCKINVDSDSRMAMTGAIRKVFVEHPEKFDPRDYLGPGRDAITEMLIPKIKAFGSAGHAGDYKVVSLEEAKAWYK
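40 nM FBPA preincubated 10 min at RT with compound (up to 57.5 uM final), then substrate plus GAPDH/TPI/NAD/arsenate coupling and diaphorase/resazurin added. Fluorescence read after 20 min at RT, 525/598 nm.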
Tb PYK inh: inhibitors of Trypanosoma brucei pyruvate kinase; Q57TT1; TbPYK enzyme, Kinase-Glo Plus ATP luminescence, 45 min; Potency, µM (series often up to 76.8 µM), inactives show at the highest dose activity, negative = inhibition, most hits filed as inhibitors; hit rate 0.12% among 410,000; note: potency is the fitted concentration of half-maximal effect; % is set by controls: 0 for no effect and ±100 for the full control effect; nearly all actives have a fitted effect of over 50% in size
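Quantitative HTS: titrated library compounds versus trypanosomal pyruvate kinase in TEA buffer (pH 7.2) containing KCl, MgCl2, BSA and Tween-20. Reactions were initiated with ADP, 130 uM final. Kinase-Glo Plus luminescence was read after 45 min at RT.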
LmPK inh: inhibitors of Leishmania mexicana pyruvate kinase; Potency, µM (doses to about 57.5 µM), inactives show at the highest dose activity change, negative = inhibition, hits mostly inhibitors; hit rate 0.37% among 290,000; AID 1721; purified LmPK, Kinase-Glo ATP luminescence, 1 h; Q27686; note: potency is the fitted concentration of half-maximal effect; % is set by controls: 0 for no effect and ±100 for the full control effect
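Pyruvate kinase activity monitored as ATP production (luciferase luminescence). Conditions: 0.1 nM enzyme, 0.5 mM PEP, 0.1 mM ADP, 1 h, RT; normalized against uninhibited and no-enzyme wells.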
Cycloheximide cs: affects cycloheximide protein synthesis inhibition readout, counter-screen; cell reporter, cycloheximide protein synthesis inhibition counterscreen; hit rate 12% among 300,000; max response, %; in the data active = max response mostly above about 13%, no sharp cut-off; inactive = mostly below about 14%; note: read at 38.3 µM for the half of the compounds with a filed dose; 0% is about no effect
Shiga inhibitor: Shiga toxin inhibition; Vero cells, Shiga toxin protein synthesis inhibition reporter; hit rate 9.2% among 290,000; AID 2315; inhibition, % at 38.7 µM; in the data active = inhibition mostly above about 28%, no sharp cut-off; inactive = mostly below about 43%; note: 0% is about no effect
RE007 growth inh: less growth of the S. pombe RE007 Vpr strain; S. pombe RE007 Vpr strain, BacTiter-Glo ATP luminescence, 24 h; Potency, µM (titrated, usually from 92.2 µM), without a hit: top-dose activity change, negative = less growth, usual class: inhibitors; hit rate 0.21% among 360,000; active = well fitted falling curve with a large enough effect; inconclusive = small, poorly fitted or top-dose-only effect; inactive = no such curve, though single readings can be large or run the other way; note: potency is the fitted concentration of half-maximal effect; % is set by controls: 0 for no effect and ±100 for the full control effect; nearly all actives have a fitted effect of over 50% in size
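Fission yeast strain RE007, carrying one chromosomally integrated HIV-1 vpr copy, was seeded at OD 0.01 in PMG+AL medium with 23 nL pinned compound. After 24 h at 30 °C and 99% humidity, viability was read by BacTiter-Glo luminescence.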
Active calls of the source: *; ? = inconclusive; / = not tested or not shown; [ ] = dose if it differs, or a comment. This is one part of a sample in which hits are shown more often than they occur. Unless noted, calls come from the whole dose curve; as a rule, active = well fitted curve in the direction sought with a large enough effect; inconclusive = small, poorly fitted or top-dose-only effect, or another doubt; inactive = no such curve, though single readings can be large; an effect the other way counts as inactive or inconclusive.

SMILES	Giardia FBPA inh	Tb PYK inh	LmPK inh	Cycloheximide cs	Shiga inhibitor	RE007 growth inh
O=C(O)c1cccc2c(/C=N/Nc3ccccn3)c[nH]c12	-28.4%	-0.4%	-20.2%	39.2*	69.8*	8.2%
O=C(Nc1cccc2nsnc12)c1ccc2c(c1)OCO2	-10.5%	-9.6%	?	16.9	52.5*	?
Cc1ccnc(Nc2nc(-c3c(C)nc4sccn34)cs2)c1	?	/	1.4%	31.7*	57.3	-1.0%[3.69 µM]
CCOc1ccc(OCCC(=O)OCC(=O)N2CCN(S(=O)(=O)c3ccc(Cl)cc3)CC2)cc1	-0.1%	1.2%	-3.3%	34.7*	53.7*	-9.2%
CN1C(=O)/C(=C\C=C2/CCCN2C)N(C)C1=S	?	1.9%	-3.2%	22.8*	54.4	-16.4%
Cc1ccc(NC(=O)c2ccc(OC(=O)COc3cccc(Cl)c3)cc2)cc1	0.1%	-2.8%	-5.2%	36.0*	50.9*	6.4%
CCOc1ccc(Oc2ccc(C(F)(F)F)cc2N)cc1	-0.2%	-4.8%	5.0%	15.8*	44.2	15.9%
O=C(CSc1nc(=O)[nH]c2c1CCC2)NCc1ccc(Cl)cc1	/	2.4%	/	/	/	/
C=C(C)CN=C1NN=C(c2cc(C)n(-c3ccc(C)cc3)c2C)CS1	-11.9%	-16.1%	-3.9%	4.9	-1.5	13.9%
O=C(COc1ccccc1Cl)NCCCNC(=O)c1ccco1	2.0%	5.9%	0.5%	11.0	-17.9	1.1%
O=C(Nc1ccc(F)c(F)c1)c1ccco1	-10.2%	5.6%	2.9%	45.1*	88.7*	-24.3%
CCC(=O)N1CCc2cc(S(=O)(=O)NC(CC(C)C)C(=O)Nc3ccc(CC)cc3)ccc21 (stereo unspecified)	/	-2.7%	/	/	/	/
C/C(=N\NC(=O)c1ccncc1)c1cccnc1	-5.3%	-2.1%	5.6%	10.8	39.2	-2.4%
COc1ccc(NC(=O)c2csc3c2CCCCC3)c(OC)c1	-13.2%	-8.4%	-2.6%	16.4*	43.9	30.0%
CC(C)(C)C1CCc2c(sc(NC(=O)Cn3nnc(-c4ccccc4F)n3)c2C#N)C1 (stereo unspecified)	/	1.8%	/	/	/	/
COC(=O)C1(Cc2cc(-c3ccc(Cl)cc3)no2)CCN(C(=O)OC(C)(C)C)CC1	7.0%	5.4%	-8.9%	-0.6	13.3	14.4%
Cc1cc(Nc2ccccc2)nc(-c2ccccc2O)n1	-7.0%	0.3%	4.9%	34.9*	106.8*	?
CCC1CCCCN1CCCNC(=O)CNC(=O)c1nn(-c2ccc(OC)c(Cl)c2)c(=O)c2ccccc12 (stereo unspecified)	-7.8%	-1.6%	2.8%	-2.8	-11.7	-5.4%
CC(C)(C)c1nc2sc3c(c2c(=O)o1)CCCC3	3.8%	4.1%	-15.5%	-5.5	-6.2	-18.0%
CC[C@H](C)[C@H](NC(=O)[C@H](CC(=O)O)NC(=O)[C@H](CC(C)C)NC(=O)[C@H](Cc1cnc[nH]1)NC(=O)[C@H](C)NC(=O)[C@H](Cc1ccccc1)NC(=O)[C@H](Cc1ccc(O)cc1)NC(=O)[C@@H](NC(=O)[C@H](C)NC(=O)[C@H](CCC(=O)O)NC(=O)[C@H](CCCCN)NC(=O)[C@H](CC(=O)O)NC(=O)[C@H](CCSC)NC(=O)[C@H](CC(C)C)NC(C)=O)C(C)C)C(=O)N[C@H](C(=O)N[C@@H](Cc1c[nH]c2ccccc12)C(=O)O)[C@@H](C)CC	2.1%	/	/	-5.4	-6.9	/
COc1cc(-c2noc(-c3ccc(N(C)C)c([N+](=O)[O-])c3)n2)cc(OC)c1OC	/	3.1%	/	/	/	/
Cc1cccn2c(=O)cc(CSc3nnc(NC(=O)COc4ccc(F)cc4)s3)nc12	/	4.5%	/	/	/	/
Cc1ccc(CCNC(=O)CCSCc2ccccc2Cl)cc1	/	-3.2%	/	/	/	/
CCOC(=O)N1CCN(Cc2nc3cc(NC(=O)C(C)C)ccc3n2CC)CC1	-2.8%	-2.7%	-6.6%	-2.9	-3.8	3.5%
CCOC(=S)SCC(=O)Nc1nccs1	2.1%	2.7%	0.9%	3.8	-8.9	-24.1%
Cc1ccc2c(c1)c1c(c(=O)n(-c3cccc(Cl)c3)c(=O)n1CC(=O)Nc1c(C)cccc1C)n2C	/	-1.1%	/	/	/	/
COc1cccc(C(=O)C2CN(c3ccccc3)CC2c2ccc(Cl)cc2)c1 (stereo unspecified)	1.0%	-4.3%	2.2%	22.5*	52.5	-7.8%
O=C(OCC(=O)N1CCOCC1)c1ccccc1O	-8.7%	-4.3%	-9.8%	28.6*	72.3*	5.6%
COCC(C)NC(=O)/C=C/c1ccc(OC)cc1 (stereo unspecified)	-0.3%	-8.7%	-11.0%	18.9*	36.2	7.7%
